Assay outcomes as filed in PubChem.
Compounds with a hit are over-represented: about 0.9% of the library has one in this group of screens.
PfHsp40 rescue – rescue of PfHsp40-mediated yeast toxicity | S. cerevisiae expressing PfHsp40, growth rescue, ATP luminescence | growth rescue, % at 12.5 µM | 340,000 tested, 0.68% active | AID 504582; in the data active means growth rescue above about 28%, passing the limit was not always enough; inconclusive means no clear call, values can overlap the other calls;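 further: yeast W303a lacking pdr1 and pdr3 grown in galactose medium; growth measured after three days at 30 °C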
Sa RN4220 lethal – S. aureus RN4220 growth inhibition; 330,000 tested, 0.33% active; AID 1259311; OD600, 16 h; inhibition, % (concentration not given with the values); in the data active means inhibition above about 85%;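 further: plate controls were untreated cells for no effect and reference antibiotic for full effect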
Mtb bLac sens – beta-lactam sensitization of Mtb H37Rv | M. tuberculosis H37Rv growth with meropenem, percent inhibition | inhibition, % at 25 µM | 330,000 tested, 0.27% active; call rule not given here;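 further: growth measured after seven days incubation then overnight dye step; 0% = bacteria only wells and 100% = bacteria with antibiotic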
BioA inh – BioA (M. tuberculosis) enzyme inhibition | purified M. tuberculosis BioA enzyme, plate reader | inhibition, % at 9.99 µM | AID 602481 | 360,000 tested, 0.096% active; in the data active means inhibition above about 40%; inconclusive means no clear call, values can overlap the other calls
ugtP null kill – kills S. aureus RN4220 lacking UgtP; S. aureus RN4220 ugtP deletion, OD600 growth, 16 h; growth inhibition, % (test concentration not listed); 330,000 tested, 0.54% active; AID 1259309; in the data active means growth inhibition above about 68%;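 further: plate controls were untreated wells for no effect and antibiotic for full effect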
The depositor's hits bear a star; ? = inconclusive; · = no result shown.

SMILES | PfHsp40 rescue | Sa RN4220 lethal | Mtb bLac sens | BioA inh | ugtP null kill
COc1ccc(N=C2SCC(c3ccc([N+](=O)[O-])cc3)=NN2CCO)cc1 | 7 | · | -2 | · | ·
CN1CC2C3C(=O)N(Cc4ccccc4)C(=O)C3[C@](Cc3ccccc3)(C1=O)N2C(=O)c1ccc(F)cc1 (stereo not given in full) | · | 5 | · | · | 7
COc1cc(O)c(CC=C(C)C)c(O)c1C(=O)CCc1ccc(O)cc1 | 210* | 73 | 2 | 0 | 92*
Cc1cccc2nc(-c3ccco3)c(Nc3ccccc3)n12 | 0 | 1 | 2 | -2 | 5
COc1ccccc1CNC(=O)c1cccc(-c2ccc(C)c3ccccc23)n1 | · | 7 | 15 | · | 4
CCn1cc(C(=O)O)c(=O)c2cc(F)c(N3CCN(S(=O)(=O)c4ccc5c(c4)OCCO5)CC3)cc21 | -1 | 100* | 72 | · | 100*
CCCCCC(=O)Nc1cccc(C2=NOC3(C2)CC(C(N)=O)N(C(=O)c2ccc(Cl)cc2)C3)c1 (stereo not given) | · | 6 | · | · | 12
COc1cccc(CNc2ncnc3ccc(-c4c(C)noc4C)cc23)c1 | 33* | 17 | -4 | 4 | 18
Cc1nc2nc(SCC(=O)NCCN3CCOCC3)nn2c(C)c1Cc1ccccc1 | 0 | 4 | -7 | · | 7
CC1COC(=O)C(NC(=O)OCC2c3ccccc3-c3ccccc32)CC=CCC(CC(=O)NCCO)C(=O)N1 (stereo not given) | · | 3 | · | · | -4
CCN(CC)CCCNC(=O)c1cc(-c2ccccc2)c(N2CCCCC2)s1 | 1 | 4 | 9 | -1 | 88*
O=C(Cc1ccccc1)Nc1ccc(NC(=S)NC(=O)c2ccccc2)cc1 | -1 | -1 | -14 | 0 | 84*
COc1cc(-c2nc3ccc4ccccc4c3c3c2CCC3)cc(OC)c1O | 19 | -1 | 96 | · | 62
CC(=O)c1cccc(NC(=O)c2ccc([N+](=O)[O-])o2)c1 | 0 | 43 | 100 | 1 | 91*
O=c1cc(CSc2ccc(Cl)cc2)nc(-c2ccccn2)[nH]1 | 325* | · | 92 | -2 | ·
C=CCc1cccc(/C=N/NC(=O)c2ccccc2Br)c1O | ? | · | 3 | · | ·
CC(C)(C)c1cnnn1-c1ccc(C(=O)CCl)cc1 | 0 | 96* | 1 | -2 | 98*
Cc1cccc(Oc2nc(-c3ccccn3)nc3ccccc23)c1 | 195* | 9 | 92 | 1 | -4
CCCNC(=O)c1n[nH]c2c1CC(C(C)(C)CC)CC2 (stereo not given) | 9 | 2 | 6 | 0 | 3
O/N=C(\c1ccc(Cl)cc1Cl)c1ncc(C(F)(F)F)cc1Cl | 380* | · | -9 | 4 | ·
CC=CC(=O)N1CC2(CC(c3cccc(NC(=O)CC(c4ccccc4)c4ccccc4)c3)=NO2)CC1C(N)=O (stereo not given) | · | 1 | · | · | 1
CC(=O)OC1C[C@@]2(C)C(CC(O)C3[C@@]4(C)CCC(O)C(C)C4CC[C@@]32C)C1=C(CCC=C(C)C)C(=O)O (stereo not given in full) | · | 100* | · | · | 100*
CCN(CC)C(=O)NC1CC2c3cccc4[nH]cc(c34)CC2N(C)C1 (stereo not given) | · | 4 | · | · | 3
O=C(COC(=O)c1ccc(Br)o1)NCc1ccc(F)cc1 | 0 | 2 | 3 | 0 | 4
O=C(COc1ccc(Cl)cc1Cl)NNC(=S)NC(=O)c1ccco1 | 1 | 93* | 61 | 0 | 90*
SMILES | PfHsp40 rescue | Sa RN4220 lethal | Mtb bLac sens | BioA inh | ugtP null kill
Clc1ccc(C[n+]2c(-c3ccccc3)cc(-c3ccccc3)cc2-c2ccccc2)cc1 | 0 | 100* | 100 | 31 | 100*
CC(C)=CCc1c(-c2ccc(O)cc2O)oc2cc3c(c(O)c2c1=O)C=CC(C)(C)O3 | · | 96* | 0 | · | 97*
CC(C)CC(NC(=O)c1[nH]cnc1C(=O)NC(C)C(=O)OC(C)(C)C)C(=O)OCc1ccccc1 (stereo not given) | · | 1 | · | · | -15
COc1cc(/C=C/c2nc(N)nc(-c3ccccc3O)n2)cc(OC)c1OC | -2 | 0 | -4 | · | 7
c1ccc(Cn2ccc(-c3cnc(-c4ccccc4)s3)n2)cc1 | 69* | -5 | 73 | · | 14
O=C1NC(=S)SC1=Cc1ccccc1Cl | 3 | 98* | · | · | 100*
Cc1cc([N+](=O)[O-])cc(/C=N/n2c(C)nc3ccccc3c2=O)c1O | 192* | · | 6 | · | ·
Cc1ccc(NC(=O)CC2SC(=NN=Cc3ccco3)NC2=O)cc1Cl (stereo not given) | · | 10 | · | · | -10
Cc1onc(-c2ccccc2)c1C(=O)NC(=S)NNC(=O)c1ccncc1 | 2 | 27 | 96 | 1 | 3
C#CCOCCOCCOCCNc1nc(N2CCN(C(=O)CCCCCCCCCCNC(=O)Cn3cc(CC(C)O)nn3)CC2)nc(N2CCN(C(=O)CCCCCCCCCCNC(=O)Cn3cc(CC(C)O)nn3)CC2)n1 (stereo not given) | · | 11 | · | · | 9
CCOc1ccc(N/C(SC)=C(/C#N)C(N)=O)cc1 | 1 | 5 | -7 | 0 | 1
Cc1cccc(OCC(=O)Nc2ccc3nc(C)sc3c2)c1 | -1 | 7 | 74 | · | 3
Oc1ccccc1-[n+]1c(-c2ccccc2)cc(-c2ccccc2)c(O)c1-c1ccccc1 | 42* | 13 | -6 | -2 | -17
CCOC(=O)C1C2COc3ccccc3C2N2C(=O)c3ccccc3NC(=O)[C@@]12C (stereo not given in full) | · | 3 | · | · | 6
Cc1nc(SCC(=O)NC(=O)NCc2ccccc2)nc(C)c1C | 0 | 6 | -6 | · | 0
Cc1ccc(NC(=O)c2ccc(-n3cccn3)c([N+](=O)[O-])c2)cc1 | 3 | 9 | 5 | 1 | -3
Cc1c(C(=O)NCCSCc2cccc(C(F)(F)F)c2)cnn1-c1ccc(F)cc1 | 101* | -9 | 97 | 0 | 3
O=[N+]([O-])c1nn(-c2ccc(Cl)cc2)n(O)c1=NCc1ccncc1 | 2 | 28 | 99 | 1 | 46
Cn1c2c(c(=O)n(C)c1=O)[C@@]1(C(=O)Nc3ccccc31)C(C#N)=C(N)O2 | 1 | 87* | 0 | · | 29
C=CCC(Cc1ccc(F)cc1)C(=O)OCC1CCCN1C(=O)C(CC=C)CC(=O)NC(CO)Cc1ccccc1 (stereo not given) | · | 4 | · | · | 4
COc1ccccc1NC(=O)CCC(=O)Nc1ccccc1OC | -2 | 5 | 0 | 0 | 9
COc1ccccc1Nc1cc(C(=O)NCCCN2CCOCC2)c2ccccc2n1 | 68* | 5 | -5 | 1 | -5
CC(C)(C)N1C(=O)C2C(c3ccc(Br)cc3)N3C(=O)N(c4cccc(Cl)c4)C(=O)[C@@]3(C)C2C1=O (stereo not given in full) | · | 4 | · | · | 5
CCCCCCCCCCCCCCCC[n+]1ccc(C(N)=O)cc1 | ? | 100* | 72 | 1 | 100*
Cc1nn(-c2ccccc2)c(N)c1C1(O)C(=O)N(C(C)C)c2ccccc21 (stereo not given) | -2 | 4 | 3 | · | 0
c1ccc(-c2c(-c3ccccc3)n(Cc3ccco3)c3ncnc(NCCCn4ccnc4)c23)cc1 | 148* | 18 | 100 | 2 | 30
COc1ccc(CNC(=O)COC(=O)c2c[nH]c(=O)[nH]c2=O)cc1OC | 34* | 3 | -7 | -2 | -1
Cc1oc2c(c1C(=O)c1ccccc1)C(=O)C(=O)c1ccccc1-2 | 97* | 100* | 14 | -1 | 94*
Cc1ccc(Cl)cc1N1CCN(C(=O)c2ccc(CS(=O)Cc3ccc(Cl)cc3)o2)CC1 (stereo not given) | 11 | -8 | -5 | 4 | 96*
Cc1cc(C)cc(OCC(=O)NNC(=S)NC(=O)C2CC2)c1 | 112* | 68 | 32 | 0 | 33
